Screening results as filed in PubChem BioAssay.
Artemis inh: inhibitors of human Artemis endonuclease activity; AID 686954; recombinant Artemis, quenched FAM hairpin cleavage fluorescence; inhibition, % at 10 µM; Q96SD1; actives 0.78% (n = 30,000);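 active = at 10 µM dose, at least 30% inhibition, measured as corrected fluorescence normalized to stimulator and neutral control wells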
Target sequence (Q96SD1 whole entry, looked up): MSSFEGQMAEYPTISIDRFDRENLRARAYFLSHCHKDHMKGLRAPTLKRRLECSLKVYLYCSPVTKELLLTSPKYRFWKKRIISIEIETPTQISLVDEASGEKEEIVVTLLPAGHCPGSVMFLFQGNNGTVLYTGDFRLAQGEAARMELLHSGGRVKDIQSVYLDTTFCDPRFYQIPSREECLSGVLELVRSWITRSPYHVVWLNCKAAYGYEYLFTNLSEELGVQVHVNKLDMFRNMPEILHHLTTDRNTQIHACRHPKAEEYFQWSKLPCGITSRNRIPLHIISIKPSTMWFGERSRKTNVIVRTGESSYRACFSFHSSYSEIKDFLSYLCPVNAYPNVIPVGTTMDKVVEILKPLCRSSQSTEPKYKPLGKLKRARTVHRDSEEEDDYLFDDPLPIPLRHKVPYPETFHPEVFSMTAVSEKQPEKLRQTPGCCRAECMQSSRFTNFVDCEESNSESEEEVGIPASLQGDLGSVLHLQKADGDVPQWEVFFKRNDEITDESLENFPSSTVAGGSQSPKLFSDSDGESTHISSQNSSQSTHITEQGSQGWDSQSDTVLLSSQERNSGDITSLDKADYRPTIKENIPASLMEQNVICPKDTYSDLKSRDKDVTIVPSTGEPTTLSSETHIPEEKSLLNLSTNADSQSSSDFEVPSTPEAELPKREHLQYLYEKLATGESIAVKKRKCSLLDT
An asterisk follows results filed as active. The sample as a whole holds a higher share of hits than the screen did.

Results for CCN1CCc2nc(NC(=O)C(c3ccccc3)c3ccccc3)sc2C1 ?
Artemis inh: 49*

How did CCn1c(SCC(=O)Nc2oc(-c3ccccc3)c(-c3ccccc3)c2C#N)nnc1-c1ccncc1 do in these assays?
Artemis inh: 31*

Results for COc1ccccc1C(=O)Nc1ccc(N2CCN(Cc3ccccc3)CC2)cc1 ?
Artemis inh: 3

How did O=C(NCC1c2ccccc2CCN1C(=O)CN1C(=O)c2ccccc2C1=O)C1CCCCC1 (stereo not drawn) do in these assays?
Artemis inh: -3

What do the screens show for `CCn1c(SCC(=O)Nc2sc3c(c2C#N)CCCC3)nnc1-c1ccco1`?
Artemis inh: 8

How did Cc1ccc2c(c1)[nH]c1c(=O)n(Cc3ccccn3)cnc12 do in these assays?
Artemis inh: -7

Results for O=C(O)CC(C(=O)O)N1C(=O)/C(=C/c2ccc(-c3nc4ccccc4s3)o2)SC1=S (stereo not drawn) ?
Artemis inh: 64*

Results for O=C(CSc1nnc(-c2ccc(Cl)cc2Cl)n1C1CCCCC1)N1CCCC1 ?
Artemis inh: 3

Results for CC(C)Oc1cccc(C(=O)NC(=S)Nc2cccc(C(F)(F)F)c2)c1 ?
Artemis inh: 0

How did CC(C)C(=O)Nc1ccc(N2CCCC2)cc1 do in these assays?
Artemis inh: 8

Results for O=C(Nc1c(C(=O)Nc2cccc3ccccc23)cnn1-c1ccccc1)c1ccco1 ?
Artemis inh: 10

What do the screens show for `Cc1cc(OCC(=O)N2CCCC2)cc(C)c1Cl`?
Artemis inh: 4

What do the screens show for `Cc1ccc(OCC(=O)Nc2ccc(-c3nc4ncccc4o3)cc2)c(C)c1`?
Artemis inh: 12

What do the screens show for `Cc1cc(Cl)ccc1OCCCC(=O)NO`?
Artemis inh: 63*

How did O=C(c1ccc(CN2CCc3ccccc3C2)cc1)N1CCN(c2ccc(F)cc2)CC1 do in these assays?
Artemis inh: 1

How did c1ccc(-c2nc(NCc3ccco3)c3ccccc3n2)nc1 do in these assays?
Artemis inh: 64*

Results for CC(=O)NCCOc1c(C)cc(S(N)(=O)=O)cc1C ?
Artemis inh: -4

What do the screens show for `COc1ccc(/C=C2\SC(=S)N(NC(=O)c3csc4c3CCCC4)C2=O)cc1`?
Artemis inh: -1

What do the screens show for `C=CCSC1=N/C(=C\c2ccc(C)o2)C(=O)S1`?
Artemis inh: 2

What do the screens show for `Cc1cc(NC(=O)CCC(=O)N(c2ccc(F)cc2)C(C(=O)NC2CCCC2)c2ccncc2)no1` (stereo not drawn)?
Artemis inh: -1

Results for CC(C)(C)Nc1nc(OCC(F)(F)F)nc(OCC(F)(F)F)n1 ?
Artemis inh: -1

Results for Cc1ccc(O)c(N=CC2=C(O)c3ccccc3C2=O)c1 ?
Artemis inh: 38*

Results for Cc1cccc(NC(=O)C2CC(=O)N(c3ccccc3)C2)c1C (stereo not drawn) ?
Artemis inh: 0

What do the screens show for `O=C1c2ccccc2C(=O)c2c1cccc2N1CCOCC1`?
Artemis inh: 4

How did CSc1nc(Oc2ccc(C)cc2)cc(C(F)(F)F)n1 do in these assays?
Artemis inh: -3

What do the screens show for `Cc1nc(C)c(C(=O)Nc2ccccc2)s1`?
Artemis inh: -4

Results for Oc1ccccc1-c1nc(N2CCN(Cc3ccccc3)CC2)c2ccccc2n1 ?
Artemis inh: 13

Results for O=C(NCCN1CCOCC1)c1ccc2c(c1)ncn2C1CCCCC1 ?
Artemis inh: 4

Results for C=CCn1c(C)c(C(C)=O)c(N2CCN(c3ccccc3)CC2)nc1=S ?
Artemis inh: -6

Results for O=C(O)C(=O)/C(=C\c1ccccc1)c1ccc2ccccc2n1 ?
Artemis inh: -8

Results for Cc1cc(C)c2cc(CN(CCO)Cc3nnnn3Cc3ccc(F)cc3)c(=O)[nH]c2c1 ?
Artemis inh: 1

How did CCOC(=O)c1c(O)c2ccccc2n(-c2ccccc2)c1=O do in these assays?
Artemis inh: 5

Results for CCOC(=O)c1cnc2ccc(C)cc2c1Sc1ccccc1C(=O)OC ?
Artemis inh: 8

Results for Cc1cc(C)c(NC(=O)/C=C\C(=O)O)c([N+](=O)[O-])c1 ?
Artemis inh: -8

What do the screens show for `COCC(=O)N(C)C1(c2nnnn2CCOC(=O)Nc2cccc3ccccc23)CCCC1`?
Artemis inh: -3

What do the screens show for `CCOc1ccc(/C(O)=C2/C(=O)C(=O)N(c3nc(C)c(C)s3)C2c2ccco2)cc1` (stereo not drawn)?
Artemis inh: 43*

Results for O=C(NCc1ccco1)Nc1ccc2nsnc2c1 ?
Artemis inh: 9

How did Cc1c(NS(=O)(=O)c2ccc3c(c2)c(=O)n(C)c(=O)n3C)c(=O)n(-c2ccccc2)n1C do in these assays?
Artemis inh: 3

What do the screens show for `Cc1ccc(-c2n[nH]c3c2CCC3)cc1`?
Artemis inh: -11
